PostGolgi yeast – growth inhibition of a yeast mutant, post-Golgi transport screen | post-Golgi transport phenotypic cell assay | inhibition, % at 10 µM | 0.9% of 98,000 active | AID 739;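 further: yeast cells grown in 1536-well plates; yeast grown about 18 h at 30C before absorbance read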
CYP2C9 inh – human CYP2C9 inhibition; P11712; CYP2C9 Supersomes, luciferin-H conversion, luminescence; inhibition, % at 5 µM; 20% of 96,000 active; AID 777;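 active means blocking of liver enzyme CYP2C9 beyond about 50% at 5 µM, limit read from the data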
Target sequence (P11712 whole entry, looked up): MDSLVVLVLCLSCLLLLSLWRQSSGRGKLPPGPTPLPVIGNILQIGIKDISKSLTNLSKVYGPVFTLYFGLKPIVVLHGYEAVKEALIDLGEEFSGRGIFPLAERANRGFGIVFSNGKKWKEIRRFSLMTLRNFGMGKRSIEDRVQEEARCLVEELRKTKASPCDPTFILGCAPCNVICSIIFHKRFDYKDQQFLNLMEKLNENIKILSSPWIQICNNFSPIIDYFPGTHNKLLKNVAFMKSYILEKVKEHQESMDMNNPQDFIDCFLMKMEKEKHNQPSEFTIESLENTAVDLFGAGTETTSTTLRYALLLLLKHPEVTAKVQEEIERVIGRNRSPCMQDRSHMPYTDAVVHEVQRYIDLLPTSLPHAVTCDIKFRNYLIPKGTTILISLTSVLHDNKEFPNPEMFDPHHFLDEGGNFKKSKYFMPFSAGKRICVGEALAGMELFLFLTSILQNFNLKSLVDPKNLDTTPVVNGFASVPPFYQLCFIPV
CYP2C19 act – cytochrome P450 2C19 (human) activation | 96,000 tested, under 10 active | P33261 | recombinant CYP2C19, luciferin-H EGE luminescence; active compounds read high; 0 = fully inhibited enzyme, 1 = untreated enzyme | activation factor at 5 µM;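 active means activation factor of at least 2 at 5 µM in the primary screen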;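 further: 0 = wells with 2.5 mM tranylcypromine and 1 = vehicle-only wells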
CYP2C9 activ – activators of human CYP2C9 | P11712 | recombinant CYP2C9, luciferin-H conversion, luminescence; active compounds read high; factor 1 = untreated enzyme, 0 = blocked | activation factor at 5 µM | 1.4% of 96,000 active | AID 1024;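 active means activation factor of 2 or more for CYP2C9 at a 5 µM dose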;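 further: 0 = sulfaphenazole-blocked wells and 1 = vehicle-only wells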
PostGolgi ctrl – growth of the yeast control strain, post-Golgi counter-screen; efflux-deficient yeast background strain, growth absorbance A615, 16 h; AID 738; 5% of 98,000 active; inhibition, % at 10 µM
CYP2C19 inh – inhibitors of human CYP2C19; CYP2C19 Supersomes, luciferin-H EGE luminescence, 30 min; AID 778; inhibition, % at 5 µM; P33261; 21% of 96,000 active;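 active means CYP2C19 inhibition above a set limit at 5 µM in the primary screen, cut at about 50% in these data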;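 further: plate controls were negative control wells for no effect and 2.5 mM tranylcypromine positive control for full effect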
* = called active by the depositor; · = not tested or not shown. Hits are enriched below; roughly 32% of the tested compounds scored in any of these assays. Unless noted, no stated cut-off is given here; in the data, active means inhibition above about 30%; inactive means the rest.

SMILES	PostGolgi yeast	CYP2C9 inh	CYP2C19 act	CYP2C9 activ	PostGolgi ctrl	CYP2C19 inh
Cc1cccc(N(CC(=O)N2CCCC2)S(=O)(=O)c2ccccc2)c1	-7	73*	0.4	0.3	-2	58*
CC(C)Cc1nc(NCCN2CCOCC2)c(C#N)c2c1COC(C)(C)C2	51*	79*	0.1	0.2	100*	88*
CCc1[nH]nc2c1C(c1ccc(Br)s1)C(C#N)=C(N)O2 (stereo unspecified)	-1	66*	0.3	0.3	27	67*
COc1cc(/C=N/n2nnnc2N)ccc1O	1	-2	0.9	1	-2	6
Cc1ccc(S(=O)(=O)Nc2ccc3nc(C)sc3c2)cc1	14	79*	0.8	0.2	10	23
CC1CCN(S(=O)(=O)c2ccc(NC(=O)Cn3nnc(-c4ccccc4F)n3)cc2)CC1	-5	80*	0.6	0.2	9	39
COc1ccccc1CNS(=O)(=O)c1c(C)noc1C	-3	23	0.6	0.8	2	43
O=C(C1CCCO1)N(c1cccc(Cl)c1)C1C=CS(=O)(=O)C1 (stereo unspecified)	-2	-4	0.9	1	6	7
COc1cccc(N2CCN(c3ncccn3)CC2)c1	5	20	0.9	0.8	11	12
Cc1ccc(S(=O)(=O)NC(=O)NCc2ccc3c(c2)OCO3)cc1	-5	-2	1.2	1	20	-17
c1ccc(Nc2ncnc3c2oc2ccccc23)cc1	-1	-2	0.7	1	10	29
Cc1cccc(NC(=O)Cn2cnc3sc(C)c(S(=O)(=O)N4CCC(C)CC4)c3c2=O)n1	5	·	·	·	4	·
CCN(C1CCCCC1)S(=O)(=O)c1ccc(S(=O)(=O)N2CCN(CCC#N)CC2)cc1	17	47	0.6	0.5	6	43
CC(C)OC(=O)c1c(NC(=O)Cn2cnc([N+](=O)[O-])n2)sc2c1CCCC2	-13	13	1	0.9	-5	-4
CCOc1ncccc1C(=O)OCC(=O)c1ccc(Cl)s1	5	10	0.5	0.9	3	55*
CC(NC(=O)COc1ccc(/C=N/NC(=O)C(=O)Nc2ccccc2Br)cc1)c1ccccc1 (stereo unspecified)	-1	69*	0.5	0.3	7	47
Cc1cc(C)cc(OCC(=O)Nc2ccc(N3CCCC3)cc2)c1	-3	-20	1.1	1.2	-3	-7
CCOC(=O)C1=C(CNCc2ccc(C)cc2)NC(=O)NC1c1ccc(OC)cc1 (stereo unspecified)	4	24	0.8	0.8	2	22
CN(CC(=O)NCc1ccc(Cl)cc1)S(=O)(=O)c1cccc2cccnc12	3	-72	0.5	1.7	11	45
CCC(C)NC(=O)CSc1nc2ccc(N3CCOCC3)cc2c(=O)n1CCc1ccccc1 (stereo unspecified)	1	5	1	0.9	20	1
CS(=O)(=O)N(CC(=O)Nc1ccccc1Sc1ccccc1)c1cccc(Br)c1	9	66*	0.9	0.3	41*	14
COc1ccc(OC)c(NC(=O)CN(c2ccc(C(C)C)cc2)S(=O)(=O)c2c(C)noc2C)c1	-10	94*	0.3	0.1	6	75*
O=C(CSc1ccc(Cl)cc1)N1CCN(c2ncc(C(F)(F)F)cc2Cl)CC1	0	81*	0.6	0.2	18	43
CC(C)N1C(=O)CCC1C(=O)NCCc1ccccc1 (stereo unspecified)	0	18	0.9	0.8	7	7
CSc1nsc(SCC(=O)Nc2ccccn2)n1	18	-2	0.8	1	11	22
SMILES	PostGolgi yeast	CYP2C9 inh	CYP2C19 act	CYP2C9 activ	PostGolgi ctrl	CYP2C19 inh
O=c1c2ccccc2nc(-c2ccco2)n1CCCn1ccnc1	-5	65*	0.3	0.3	-5	69*
COc1ccc(Cn2nnnc2CN2CCc3ccccc32)cc1	2	92*	0	0.1	-9	99*
O=C(CN1C(=O)c2cccc3cccc(c23)C1=O)N1CCCCCC1	-4	-4	1.1	1	11	-9
CCOC(=O)c1cccc(NC(=O)CCS(=O)(=O)c2ccc(Br)s2)c1	-3	48	0.7	0.5	4	30
CCOC(=O)c1c(NC(=O)c2nn(CC)cc2Br)sc2c1CCCCC2	3	82*	0.6	0.2	20	44
C=CCNC(=S)NNC(=O)COc1cccc(Cl)c1	-5	10	0.4	0.9	3	60*

Screening data deposited in PubChem BioAssay by several laboratories.
